Test system: MILI (PIWIL2) piRISC loaded with L1MC piRNA (26 nt)
Experiment: pre-steady-state target cleavage rate (min^-1); guide: L1MC piRNA 5'p-UAACUAAAUACUAUGCAAGCUGUAGG; MIWI and MILI are mouse PIWI proteins and EfPiwi is from a freshwater sponge; tags in brackets are library labels; higher = faster piRNA-guided slicing of the target
Details: auxiliary factor: none (no GTSF1)
How it was run: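 Cleave-'n-Seq: a transcribed, DNA-blocked target RNA library (0.1 nM) was mixed with 1 nM active affinity-purified piRISC carrying one synthetic guide, with or without 500 nM GTSF1 partner protein, in HEPES–potassium acetate buffer at 33 °C for 0–8 or 0–960 min. Uncleaved targets were sequenced and normalised to depth and to weakly complementary targets. Three trials were pooled, and k3 was capped at 0.0001 min^-1. The pre-steady-state cleavage rate came from a burst-and-steady-state fit.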

pre-steady-state target cleavage rate, < 0.0001:
UCCUGGAUGUCGAACGUAUGUAUUUAGUAA
UCCUGGAUGUCGAACGUUAGUAUUUACGUUA
UCCUGGAUGUCGAACCAUAGUAAAAAGUUA
UCCUGGAUGUCGAACGUAAGUAUUUAGUAUA
UCCUGGAUGUCGAACGAAUAGUAUUUAGUUA
